Consider nine molecules from PubChem BioAssay (NCI).

The panel holds about 79,000 compounds, 15% with a hit somewhere; the sample as a whole holds those more often. A number with no mark means an inactive call. Active and inactive are the calls of the source. Cut-off read from the data, not from the text of the source: active = growth inhibition above about 70%; inactive = the rest.

A short description of assay [1]: NCI Yeast Anticancer Drug Screen. Data for the rad50 strain (AID 155).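 Note: 0% = growth of vehicle-only cultures of the same strain.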 The note with it: S. cerevisiae rad50 strain growth inhibition, stronger effect = higher value. Summed up:
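A DNA repair-deficient yeast mutant serves as the test organism; compound-induced growth inhibition is calculated against vehicle-treated cells.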

Assay [2] is described as follows: NCI Yeast Anticancer Drug Screen. Data for the mec2-1 strain (AID 157). Particulars: S. cerevisiae mec2-1 strain, stronger effect = higher value. The procedure, abridged:
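Readout is yeast growth inhibition, normalised to vehicle-treated controls, in the mec2-1 strain exposed to compound.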

A short description of assay [3]: NCI Yeast Anticancer Drug Screen. Data for the sgs1 mgt1 strain (AID 161).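 Note: 0% = growth of cultures given vehicle only.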 Particulars: S. cerevisiae sgs1 mgt1 strain, stronger effect = higher value. The procedure, abridged:
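This yeast growth screen uses a strain with defined DNA-repair lesions; compound-treated growth is compared with vehicle-treated growth.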

Assay [4] in a line: NCI Yeast Anticancer Drug Screen. Data for the cln2 rad14 strain (AID 165).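 Note: 0% = growth equal to vehicle treated cultures.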 Particulars: S. cerevisiae cln2 rad14 strain, stronger effect = higher value. Summed up:
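Relative to vehicle controls, growth inhibition of compound-treated cln2 rad14 yeast was recorded.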

The nature of assay [5]: NCI Yeast Anticancer Drug Screen. Data for the bub3 strain (AID 167). Particulars: S. cerevisiae bub3 mutant strain, stronger effect = higher value. The procedure, abridged: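 Inhibition values come from growth of compound-treated mutant yeast normalised to vehicle-treated controls.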
The nature of assay [6]: NCI Yeast Anticancer Drug Screen. Data for the mlh1 rad18 strain (AID 175). The note with it: S. cerevisiae mlh1 rad18 strain growth inhibition, stronger effect = higher value. Summed up: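 Test agents were incubated with a yeast strain of defined genotype (DNA damage repair defect). Inhibition of growth was derived by comparison with vehicle-exposed cultures.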
Where [7] appears, read: at 5.0 µM (retest, dose inferred, filed as 0.5).
Where [8] appears, read: at 50.0 µM (retest, dose inferred, filed as 5.0).

As to `CCOC(=O)C1=C(C)NC(C)=C(C(=O)OCC)C1c1ccc([N+](=O)[O-])s1`, the growth inhibition was 61% in assay [1] (setting [7]); 98% (active) in assay [1] (setting [8]); 91.3% (active) in assay [1] (at 50.0 µM); 35% in assay [2] (setting [7]); 98% (active) in assay [2] (setting [8]); 93.2% (active) in assay [2] (at 50.0 µM). Further, the growth inhibition was 49% in assay [3] (setting [7]); 95% (active) in assay [3] (setting [8]); 93.2% (active) in assay [3] (at 50.0 µM); 29% in assay [4] (setting [7]); 77% (active) in assay [4] (setting [8]); 91.7% (active) in assay [4] (at 50.0 µM). For the same molecule, the growth inhibition is 40% in assay [5] (setting [7]); 83% (active) in assay [5] (setting [8]); 93.2% (active) in assay [5] (at 50.0 µM); 65% in assay [6] (setting [7]); 98% (active) in assay [6] (setting [8]); 91.6% (active) in assay [6] (at 50.0 µM).
On to `C=CCOc1ccc(C2(c3ccc(OCC=C)cc3)C(=O)Nc3ccccc32)cc1`, for which the growth inhibition is 1% in assay [1] (setting [7]); 90% (active) in assay [1] (setting [8]); 84.1% (active) in assay [1] (at 50.0 µM); -8% in assay [2] (setting [7]); 92% (active) in assay [2] (setting [8]); 86.8% (active) in assay [2] (at 50.0 µM). Besides, the growth inhibition in assay [3] (setting [7]) was 8%; in assay [3] (setting [8]), 90% (active); in assay [3] (at 50.0 µM), 89.2% (active); in assay [4] (setting [7]), 24%; in assay [4] (setting [8]), 91% (active); in assay [4] (at 50.0 µM), 86.5% (active). The growth inhibition in assay [5] (setting [7]) is 6%; in assay [5] (setting [8]) it was 93% (active); in assay [5] (at 50.0 µM), 87.9% (active); in assay [6] (setting [7]) it was 5%; in assay [6] (setting [8]), 88% (active); in assay [6] (at 50.0 µM), 86.6% (active).
As to `O=[N+]([O-])/C(Cl)=C/C(=C1/Nc2ccccc2O1)[N+](=O)[O-]`, the growth inhibition in assay [1] (setting [7]) is 17%; in assay [1] (setting [8]), 87% (active); in assay [1] (at 50.0 µM), 79.9% (active); in assay [2] (setting [7]) it was -11%; in assay [2] (setting [8]), 47%; in assay [2] (at 50.0 µM) it was 65.6%. For the same molecule, the growth inhibition in assay [3] (setting [7]) is -14%; in assay [3] (setting [8]) it was 48%; in assay [3] (at 50.0 µM) it was 72.5% (active); in assay [4] (setting [7]), -12%; in assay [4] (setting [8]), 47%; in assay [4] (at 50.0 µM) it was 65.4%. For the same molecule, the growth inhibition is -15% in assay [5] (setting [7]); 53% in assay [5] (setting [8]); 71.2% (active) in assay [5] (at 50.0 µM); 17% in assay [6] (setting [7]); 75% (active) in assay [6] (setting [8]); 69% in assay [6] (at 50.0 µM).
`O=C1OC(=O)c2ccc([N+](=O)[O-])c3cccc1c23`: the growth inhibition was 0% in assay [1] (setting [7]); 7% in assay [1] (setting [8]); 70.4% (active) in assay [1] (at 50.0 µM); 2% in assay [2] (setting [7]); 9% in assay [2] (setting [8]); 51.6% in assay [2] (at 50.0 µM). In addition, the growth inhibition in assay [3] (setting [7]) is 2%; in assay [3] (setting [8]), 2%; in assay [3] (at 50.0 µM) it was 76.4% (active); in assay [4] (setting [7]) it was 3%; in assay [4] (setting [8]), 14%; in assay [4] (at 50.0 µM), 26.4%. Further, the growth inhibition in assay [5] (setting [7]) was 0%; in assay [5] (setting [8]) it was 16%; in assay [5] (at 50.0 µM), 74.2% (active); in assay [6] (setting [7]), 0%; in assay [6] (setting [8]) it was 13%; in assay [6] (at 50.0 µM) it was 82.8% (active).
Take `CCCCN(CCCC)CC(O)Cc1cc2ccccc2c2ccccc12` (configuration not stated): the growth inhibition in assay [1] (setting [7]) is 0%; in assay [1] (setting [8]), 65%; in assay [1] (at 50.0 µM), 90.7% (active); in assay [2] (setting [7]), 1%; in assay [2] (setting [8]) it was 44%; in assay [2] (at 50.0 µM) it was 48.6%. The growth inhibition was -4% in assay [3] (setting [7]); 92% (active) in assay [3] (setting [8]); 99.1% (active) in assay [3] (at 50.0 µM); -7% in assay [4] (setting [7]); 42% in assay [4] (setting [8]); 62.6% in assay [4] (at 50.0 µM). Moreover, the growth inhibition in assay [5] (setting [7]) is 0%; in assay [5] (setting [8]), 47%; in assay [5] (at 50.0 µM), 94.4% (active); in assay [6] (setting [7]), 18%; in assay [6] (setting [8]) it was 91% (active); in assay [6] (at 50.0 µM), 98.4% (active).
Consider `C/C(=N\NC(=S)Nc1ccc(C)cc1)c1nc2ncccc2[nH]1`, for which the growth inhibition is -9% in assay [1] (setting [7]); 84% (active) in assay [1] (setting [8]); 73.8% (active) in assay [1] (at 50.0 µM); -6% in assay [2] (setting [7]); 88% (active) in assay [2] (setting [8]); 66.2% in assay [2] (at 50.0 µM). In addition, the growth inhibition in assay [3] (setting [7]) was 0%; in assay [3] (setting [8]) it was 84% (active); in assay [3] (at 50.0 µM) it was 66.3%; in assay [4] (setting [7]), -36%; in assay [4] (setting [8]), 91% (active); in assay [4] (at 50.0 µM), 64.5%. Further, the growth inhibition is -21% in assay [5] (setting [7]); 97% (active) in assay [5] (setting [8]); 71.5% (active) in assay [5] (at 50.0 µM); 4% in assay [6] (setting [7]); 91% (active) in assay [6] (setting [8]); 50.9% in assay [6] (at 50.0 µM).
Consider `CC1=C(C(=O)Nc2ccccc2)C(c2ccc(Cl)c(Cl)c2)C(C(=O)Nc2ccccc2)=C(C)N1`, for which the growth inhibition is 26% in assay [1] (setting [7]); 26% in assay [1] (setting [8]); 89% (active) in assay [1] (at 50.0 µM); 21% in assay [2] (setting [7]); 21% in assay [2] (setting [8]); 92.8% (active) in assay [2] (at 50.0 µM). For the same molecule, the growth inhibition in assay [3] (setting [7]) is 29%; in assay [3] (setting [8]), 29%; in assay [3] (at 50.0 µM), 91.1% (active); in assay [4] (setting [7]), 8%; in assay [4] (setting [8]), 8%; in assay [4] (at 50.0 µM) it was 91% (active). Further, the growth inhibition in assay [5] (setting [7]) was 1%; in assay [5] (setting [8]), 1%; in assay [5] (at 50.0 µM), 91.5% (active); in assay [6] (setting [7]), 25%; in assay [6] (setting [8]), 25%; in assay [6] (at 50.0 µM) it was 90.6% (active).
In the case of `Nc1cc2c(cc1/C=C(\C(=O)O)c1ccccc1)OCO2`, the growth inhibition in assay [1] (setting [7]) is -1%; in assay [1] (setting [8]) it was -4%; in assay [1] (at 50.0 µM), 52.2%; in assay [2] (setting [7]) it was -11%; in assay [2] (setting [8]), -8%; in assay [2] (at 50.0 µM) it was -8.75%. The growth inhibition is -5% in assay [3] (setting [7]); -8% in assay [3] (setting [8]); 56% in assay [3] (at 50.0 µM); -4% in assay [4] (setting [7]); 9% in assay [4] (setting [8]); -24.6% in assay [4] (at 50.0 µM). For the same molecule, the growth inhibition in assay [5] (setting [7]) was -6%; in assay [5] (setting [8]) it was 2%; in assay [5] (at 50.0 µM) it was -5.95%; in assay [6] (setting [7]), -3%; in assay [6] (setting [8]), -2%; in assay [6] (at 50.0 µM), 15.2%.
Take `Cn1ncc2c(Nc3ccccc3)nc(Nc3ccccc3)nc21`: the growth inhibition in assay [1] (setting [7]) was -1%; in assay [1] (setting [8]), 7%; in assay [1] (at 50.0 µM) it was 54.1%; in assay [2] (setting [7]), -5%; in assay [2] (setting [8]), -33%; in assay [2] (at 50.0 µM), 54.1%. Moreover, the growth inhibition in assay [3] (setting [7]) is -1%; in assay [3] (setting [8]), 8%; in assay [3] (at 50.0 µM) it was 56.5%; in assay [4] (setting [7]) it was 5%; in assay [4] (setting [8]), 0%; in assay [4] (at 50.0 µM) it was 44.5%. In addition, the growth inhibition is -1% in assay [5] (setting [7]); -17% in assay [5] (setting [8]); 72.5% (active) in assay [5] (at 50.0 µM); 5% in assay [6] (setting [7]); 15% in assay [6] (setting [8]); 80.4% (active) in assay [6] (at 50.0 µM).
